Source: PubChem
Only some compounds are listed: those with a hit (about 1.7% of all), similar ones and a draw of the others.
KCNH2 3.1 inh: blocks the human KCNH2 3.1 channel isoform | activity change, % (tested at about 1.8 µM) | hit rate 0.95% among 340,000 | U2OS KCNH2 3.1, thallium flux FluxOr; active compounds read low | AID 720553;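 active = maximum activity change below -70%; inconclusive = maximum activity change from -70% to -50%; inactive = maximum activity change above -50%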;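 also: thallium influx rate constant from kinetic fluorescence after stimulation buffer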
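Thallium flux via FluxOr fluorescence (Red40 quencher, 45 min loading) in U2OS cells virally expressing the KCNH2 3.1 isoform (1.77 x 10^8 /mL virus, overnight at 37 C). Rate constants from 2-min kinetic reads post-stimulation, normalised to positive and negative controls.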
KCNH2 WT inh: KCNH2 (human, wildtype) channel inhibition | U2OS, BacMam KCNH2, thallium flux FluxOr; active compounds read low | activity change, % at 1.84 µM | hit rate 0.37% among 340,000;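 active = maximum activity change below -70%; inconclusive = maximum activity change between -70% and -50%; inactive = maximum activity change above -50%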
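U2OS cells transduced with wild-type KCNH2 virus are loaded with FluxOr dye for 45 min, and thallium flux is measured in kinetic reads before and after stimulation buffer. Rate constants are normalized to DMSO controls.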
USP1-UAF1 inh: blocks the human USP1/UAF1 deubiquitinase complex; recombinant USP1/UAF1, Ub-Rhodamine cleavage fluorescence; Potency, µM (highest dose often 57.1 µM), for inactives: at the highest dose activity change, negative = inhibition, most hits filed as inhibitors; hit rate 0.23% among 390,000; active = well fitted inhibition curve with a large enough effect; inconclusive = small, poorly fitted or top-dose-only effect; inactive = no such curve, though single readings can be large or run the other way; also: potency is read from the fitted curve at half-maximal effect; nearly all actives have a fitted effect of over 60% in size
Target sequence (O94782 whole entry, looked up): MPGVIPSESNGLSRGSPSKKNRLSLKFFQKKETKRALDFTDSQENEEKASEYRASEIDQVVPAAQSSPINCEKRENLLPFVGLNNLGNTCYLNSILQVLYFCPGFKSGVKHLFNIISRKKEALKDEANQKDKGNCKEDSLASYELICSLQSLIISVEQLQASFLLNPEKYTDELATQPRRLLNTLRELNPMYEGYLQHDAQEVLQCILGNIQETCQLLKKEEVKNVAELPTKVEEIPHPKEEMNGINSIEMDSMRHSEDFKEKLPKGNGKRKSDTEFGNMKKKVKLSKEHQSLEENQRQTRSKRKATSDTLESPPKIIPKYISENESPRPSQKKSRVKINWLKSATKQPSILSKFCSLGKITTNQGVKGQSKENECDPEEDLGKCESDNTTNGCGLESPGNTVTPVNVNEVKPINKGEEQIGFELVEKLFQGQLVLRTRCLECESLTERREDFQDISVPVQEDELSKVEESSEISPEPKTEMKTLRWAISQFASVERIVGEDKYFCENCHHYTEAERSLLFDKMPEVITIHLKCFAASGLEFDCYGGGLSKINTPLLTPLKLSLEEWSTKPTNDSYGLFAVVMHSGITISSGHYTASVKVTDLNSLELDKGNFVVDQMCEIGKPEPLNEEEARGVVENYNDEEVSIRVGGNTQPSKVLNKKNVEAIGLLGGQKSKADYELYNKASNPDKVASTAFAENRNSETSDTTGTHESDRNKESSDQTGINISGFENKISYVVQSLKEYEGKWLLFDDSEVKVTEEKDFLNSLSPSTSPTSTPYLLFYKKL
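USP1/UAF1 complex at 1 nM was preincubated with compound for 15 min at room temperature, then Ub-Rho substrate (150nM final) was added. Fluorescence (480/540 nm) was read kinetically, 6 reads every 60 seconds.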
Giardia kill: Giardia lamblia killing; AID 540267; activity change, % at 7.66 µM, hits read low; hit rate 0.15% among 340,000; Giardia lamblia trophozoite viability; in the data active = activity change below about -80%; inconclusive = between about -30% and that limit;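 also: parasites exposed to compound for two days anaerobically before the ATP read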
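ATP-content bioluminescence gauges trophozoite survival. Cells (100/well) receive compound and incubate anaerobically for 48 hrs at 37 deg C; detection reagent follows for 15-30 min at room temperature.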
Coupling enz: inhibits coupling enzyme system, counter-screen for aldolase hits; AID 2472; coupling enzyme system counterscreen, AmpLite Red fluorescence; hit rate 0.67% among 290,000; activity change, negative = inhibition, % at 58.2 µM, hits read low; in the data active = activity change below about -30%
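First, compound is pin-transferred into glyceraldehyde-3-phosphate coupling-enzyme reagent at 57.5 uM final and held 10 min at RT. Next, substrate, coupling system and AmpLite Red are added. After 20 min RT, fluorescence (525/598 nm) is read.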
Active calls of the source: *; u = inconclusive; x = no result shown. % is scaled to controls: 0 for no effect and ±100 for the full control effect.

SMILES	KCNH2 3.1 inh	KCNH2 WT inh	USP1-UAF1 inh	Giardia kill	Coupling enz
C=CCC[C@H](Cc1ccc(F)cc1)C(=O)OC[C@@H](NC(=O)[C@@H](CC=C)CC(=O)N[C@@H](CO)Cc1ccccc1)C(C)(C)C	-17.4	-100.0*	-32.7%	-9.2	x
Cc1nc2ccccc2n1C1CCN(CC(=O)Nc2ccccc2Br)CC1	-91.3*	u	-12.1%	-3.1	0.6
c1coc(CNc2nc(N3CCCCC3)nc3ccccc23)c1	-18.0	13.8	0.5%	10.5	-4.2
C(/Oc1ccccc1)=C1\Nn2c(nnc2-c2cc(-c3ccccc3)n[nH]2)S1	x	x	x	52.3	x
N=C1/C(=C\c2coc3ccccc3c2=O)C(=O)N=C2SC=CN12	-6.5	-7.4	28.2µM*	-4.6	-0.5
O=C(NC1CCCC(C(F)(F)F)C1)c1ccc([N+](=O)[O-])o1 (configuration not stated)	10.6	1.8	-21.9%	-90.7*	x
CCc1ccc(OCCCC(=O)Nc2nnc(C3CCCO3)s2)cc1 (configuration not stated)	0.2	-248.1*	-15.8%	-8.4	3.0
CCN(CC)S(=O)(=O)c1ccc2nc(NC(=O)c3ccc(Br)o3)sc2c1	x	x	-24.8%	x	x
CC(C)=CCN1CCN(Cc2cccn2-c2nccs2)CC1CCO (configuration not stated)	2.7	37.0	-16.3%	-1.8	3.5
Cn1c(=O)c2c(nc(Br)n2Cc2ccccc2Cl)n(C)c1=O	-88.3*	1.3	-10.7%	-14.6	1.1
O=[N+]([O-])c1ccc(COc2ncnc3ccccc23)cc1	-192.3*	-162.8*	-13.6%	57.1	1.9
Cc1c(C(=O)NCc2cccs2)oc2ccccc12	-79.1*	-1.5	-3.7%	7.5	-0.5
Cc1ccc(-c2cc3c(nn2)-c2ccccc2C3=O)cc1	-4.7	-23.4	-19.5%	-96.7*	-4.9
COc1cc2c(C#N)c(N3CCN(c4ccccc4OC)CC3)nc(N)c2c(N)n1	-9.9	2.0	-5.8%	6.2	-52.3*
COc1ccc(C(CNC(=O)c2cccc(NS(=O)(=O)c3ccc(Br)cc3)c2)N(C)C)cc1 (configuration not stated)	-80.0*	6.7	-0.3%	13.7	x
CC1CCCCN1CC(=O)Nc1ccc(Oc2ccccc2)cc1 (configuration not stated)	-88.6*	12.3	0.3%	-3.5	-1.7
Cc1cc(C)c2cc(C#N)c(N3CCCN(S(=O)(=O)c4ccccc4)CC3)nc2c1	-70.3*	-18.8	-32.0%	4.2	x
COc1ccc(NC(=O)Cn2c(=O)n(-c3cc(C)cc(C)c3)c(=O)c3oc4ccccc4c32)cc1OC	x	x	6.6%	x	x
COc1ccc(CCNC(=O)c2ccc(Cl)cc2)cc1OC	-8.1	1.5	6.6%	23.4	1.1
Cc1ccc(N/N=C/c2c(C)c(C#N)c(=O)n(C)c2O)cc1C	-10.6	0.2	-13.2%	-5.2	-58.1*
O=C(Nc1ccccc1C(F)(F)F)c1ccc2oc(=O)c(S(=O)(=O)c3ccc(F)cc3)cc2c1	x	x	7.2%	x	x
CCCN(CCC(=O)Nc1ccccc1F)CC1CC1	5.5	7.9	1.2%	1.5	0.7
COc1ccc2c(c1)C=C(CN1CCC(CO)(CCc3ccccc3)CC1)CO2	-87.8*	-11.0	-8.8%	7.4	0.2
Oc1ccc(/C=N/N2CCOCC2)c(O)c1O	-7.3	-3.6	u	-7.0	-47.9*
O=C(NCCCn1ccnc1)/C(=C/c1ccc(Cl)cc1)NC(=O)c1ccccc1	-104.8*	-128.9*	-16.8%	30.4	-1.2
SMILES	KCNH2 3.1 inh	KCNH2 WT inh	USP1-UAF1 inh	Giardia kill	Coupling enz
Cc1ccc(CC(=O)NCc2nc(-c3ccccc3)no2)cc1	x	x	1.2%	x	x
O=C(NCCC(=O)N1CCN(c2cccc(Cl)c2)CC1)c1ccc(Br)cc1	-75.3*	8.0	2.8%	16.3	x
Cc1ccc(NC(=O)C(Cc2ccccc2)NS(=O)(=O)c2ccc3c(c2)CCC(=O)N3)cc1 (configuration not stated)	x	x	-3.5%	x	x
Cc1occc1C(=O)N(C)CC1CCCN(CCc2ccc(Cl)cc2)C1 (configuration not stated)	-72.0*	10.5	1.2%	x	x
COC(=O)CSc1nc(-c2ccc(C)cc2)c2c(c1C#N)CCCC2	-72.6*	2.1	-12.3%	27.7	4.4
Cc1ccc(C(=O)NCC(c2ccco2)N2CCCCC2)s1 (configuration not stated)	-70.7*	15.1	-13.8%	3.3	x
O=C(N/N=C/c1ccc([N+](=O)[O-])o1)C1CCCC1	7.0	-11.1	-26.0%	-93.5*	x
CN1C2CCC1/C(=C/c1cccn1C)C(=O)/C2=C\c1cccn1C	4.9	-10.9	28.2µM*	-5.6	0.3
CCc1cccc(NC(=O)CSc2ncc3c(n2)-c2ccccc2N(Cc2ccccc2C)S3(=O)=O)c1	x	x	-30.1%	x	x
COc1ccc(OCCn2c(C)nc3ccccc32)cc1	0.7	-1.1	8.0%	x	x
Cn1c(=O)cc(Nc2ccccc2)[nH]c1=O	-1.0	-3.5	-16.1%	-2.8	-4.9
CC(=O)c1ccc2c3c(cc(C)c2c1)CCCC3	21.4	-1.3	-8.3%	10.0	x
Cc1cccc(NC(=O)CCN2CCN(C/C=C/c3ccccc3)CC2)c1	-90.6*	15.1	-3.2%	12.6	3.0
CC(NC(=O)C12CC3CC(CC(C3)C1)C2)C(=O)NN=Cc1ccc([N+](=O)[O-])o1 (configuration not stated)	-20.8	8.4	-21.5%	-93.0*	x
Cc1ccc2[nH]c(CSc3nnc(C)s3)cc(=O)c2c1	x	x	-0.4%	x	x
O=C(c1ccc2c(c1)N(Cc1ccc(Cl)cc1)C(=O)c1ccccc1S2(=O)=O)N1CCC(Cc2ccccc2)CC1	x	x	-32.1%	x	x
CCOc1ccc(CN(CCc2ccc3c(c2)OCO3)Cc2cc(OC)cc(OC)c2)cc1	x	x	-6.4%	x	x
Cc1cc(C)nc(NS(=O)(=O)c2ccc(Br)s2)c1	16.2	-12.3	-21.7%	11.3	-35.8*
CCOc1cc(CNCCc2ccc(S(N)(=O)=O)cc2)ccc1OCc1ccccc1	x	58.6	-4.9%	-0.7	x
COc1ccc(OC)c(S(=O)(=O)Nc2ccccc2C)c1	-1.3	27.8	-2.4%	-3.9	0.2
COc1cc(C2Nc3ccccc3C(=O)N2Cc2ccccc2)ccc1OCc1ccccc1 (configuration not stated)	x	x	x	6.3	x
C[C@@H]1CN([C@@H](C)CO)C(=O)CCCn2nncc2CO[C@H]1CN(C)C(=O)NC1CCCCC1	4.5	-7.7	-20.8%	x	x
CSc1ccc(/C=N/NC(=O)CN2CCN(Cc3ccc(Cl)cc3)CC2)cc1	-106.2*	-41.3	-0.1%	-2.4	7.0
CCCS(=O)(=O)c1c(S(=O)(=O)CCC)c2c(N)cccn2c1C(=O)c1ccc(Br)cc1	-13.3	-12.3	-7.0%	-10.7	-18.2
Cc1cccc(CN2CCN(CCCc3ccccc3)CC2)c1	x	x	x	x	-1.5
CCC(C(=O)Nc1cc(OC)cc(OC)c1)n1nc(-c2ccc(C)c(C)c2)ccc1=O (configuration not stated)	x	x	-18.4%	x	x
